Among the test systems are MAP4K2; MAP4K3; MAP4K4; MAP4K5; MAPKAPK2; MAPKAPK5; MARK1; MARK2; MARK3; MARK4.
Conditions in all cases: concentration: 1 μM, replicates: in singlicate; n = 1

The values below come from PMC5540273 (PLoS ONE, 2017).
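Further: KINOMEscan kinase panel screen.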

As to `COc1ccc(Nc2nccc(NCCNC(=O)Nc3cc(C)ccc3C)n2)cc1` [GSK1379899], the “%Inh” value came to 0% with MAP4K2; 3% in the assay on MAP4K3; 16% in the assay on MAP4K4; 26% in the assay on MAP4K5; 15% in the assay on MAPKAPK2; 0% in the assay on MAPKAPK5. Also, the “%Inh” value was determined as 0% in the assay with MARK1, 0% in the assay on MARK2, 0% in the assay with MARK3 and 9% in the assay on MARK4.

Regarding `Cc1ccc(NC(=O)Nc2ccc(Cl)cc2)cc1-c1ccc(C(=O)Nc2ccncc2)cc1` [GSK1398472], the “%Inh” value is listed as 0% with MAP4K2; 0% in the assay on MAP4K3; 5% with MAP4K4; 6% in the assay with MAP4K5; 19% with MAPKAPK2; 0% with MAPKAPK5. Also, the “%Inh” value with MARK1 is 0%; in the assay with MARK2 it was 0%; in the assay with MARK3, 0%; with MARK4 it was 1%.

As for `CNc1nc(-c2ccc3c(N)n[nH]c3c2)cc(N2C[C@@H](C(=O)NC3CCCCC3)OC[C@H]2C)n1` [GSK2375584], the “%Inh” value in the assay on MAP4K2 was 0%; with MAP4K3, 0%; in the assay with MAP4K4, 15%; with MAP4K5, 9%; in the assay with MAPKAPK2, 17%; in the assay on MAPKAPK5, 2%. For the same compound, the “%Inh” value in the assay on MARK1 is listed as 10%; in the assay with MARK2, 0%; in the assay on MARK3 it was 0%; in the assay with MARK4, 18%.

Regarding `O=C(Nc1n[nH]c2nc(-c3ccco3)c(Br)cc12)C1CCN(Cc2ccccc2)C1.O=C(O)[C@H](O)[C@@H](O)C(=O)O` (stereo not shown) [SB-742034], the “%Inh” value with MAP4K2 was determined as 14%; in the assay on MAP4K3, 2%; with MAP4K4, 0%; with MAP4K5, 0%; with MAPKAPK2 it was 5%; in the assay with MAPKAPK5, 5%. Besides, the “%Inh” value with MARK1 is listed as 27%; in the assay on MARK2, 14%; with MARK3, 0%; in the assay on MARK4, 14%.
